# Data: PubChem BioAssay (NCATS)
# Inconclusive results are not listed. Unmarked numbers belong to inactive results. Calls of active or inactive are those of the source. The call rests on the fitted dose curve; in most records, active means well fitted inhibition curve with a large enough effect; inconclusive means small, poorly fitted or top-dose-only effect; inactive means flat fitted curve, though single readings scatter. Where a SMILES comes first, the peptide text is derived from it. [ ]: non-standard residue; d: D form. The star is where a group is joined. dPhe(4-Cl) = N[C@H](Cc1ccc(Cl)cc1)C(=O)O; d2Nal = N[C@H](Cc1ccc2ccccc2c1)C(=O)O; AFC = O=c1cc(C(F)(F)F)c2ccc(N*)cc2o1; dCit = NC(=O)NCCC[C@@H](N)C(=O)O; d3Pal = N[C@H](Cc1cccnc1)C(=O)O
# Legend:
# Assay in all cases: Cytotoxic Profiling of Annotated Libraries Using Quantitative High-Throughput Screening (AID 1296008); further: nearly all actives have a fitted effect of over 60% in size
# Conditions in all cases: Five cell lines viability, CellTiter-Glo ATP luminescence, 48-72 h; max response: hits give low values
# HaCat = tested on: HaCat
# Summary of the method: (§1)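 Cytotoxicity was measured as CellTiter-Glo ATP luminescence, read after 10 min at room temperature. Compound treatment of the cells lasted 48 or 72 hr at 37 degrees Celsius in a qHTS format.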
# KB-3-1 = tested on: KB-3-1
# Summary of the method: as §1
# NIH3T3 = tested on: NIH3T3
# Summary of the method: as §1
# On the % scale 0 is the no-effect control and ±100 the full control effect; potency means the concentration at half of the fitted maximal effect.
smiles,measurement,setting,value
Cc1ccc(NC(=O)C(=O)NC2CC(C)(C)NC(C)(C)C2)cc1,max response,HaCat,-22.4%
same,max response,KB-3-1,-0.25%
same,max response,NIH3T3,-7%
Fc1ccc2nc(CCC#Cc3ccccn3)cn2c1,max response,HaCat,-2.5%
same,max response,KB-3-1,-13.9%
same,max response,NIH3T3,-0.863%
O=C(O)c1cccc(S(=O)(=O)N2CCc3ccccc3C2)c1,max response,HaCat,-24.7%
same,max response,KB-3-1,0.457%
same,max response,NIH3T3,-16.4%
CC[C@H]1OC(=O)[C@](C)(F)C(=O)[C@H](C)[C@@H](O[C@@H]2O[C@H](C)C[C@H](N(C)C)[C@H]2O)[C@](C)(OC)C[C@@H](C)C(=O)[C@@H](C)[C@H]2N(CCCCn3cc(-c4cccc(N)c4)nn3)C(=O)O[C@]12C,max response,HaCat,-5.51%
same,max response,KB-3-1,-12.6%
same,max response,NIH3T3,1.26%
CC1(O)CCCC2(C)C1CCC13CC(CO)C(CCC12)C3 (configuration not stated),max response,HaCat,2.13%
same,outcome,KB-3-1,inactive
same,max response,NIH3T3,-0.27%
CC1(C)CCC(C)(C)c2cc(C3(c4ccc(C(=O)O)cc4)OCCO3)ccc21,outcome,HaCat,inactive
same,max response,KB-3-1,9.31%
same,max response,NIH3T3,-24.2%
NC1CCC(Nc2cc(-c3cccc(NCc4cccc(F)c4)n3)c(Cl)cn2)CC1 (configuration not stated),Potency,HaCat,1.03 µM (active)
same,Potency,KB-3-1,0.366 µM (active)
same,Potency,NIH3T3,1.16 µM (active)
CC(C)c1cc2c(c(O)c1O)[C@@]13CCCC(C)(C)[C@@H]1[C@H](OC3=O)C2=O,max response,HaCat,-2.13%
same,max response,KB-3-1,-17.1%
same,max response,NIH3T3,3.28%
O=C(O)c1cc(I)ccc1NC(=O)[C@H](Cc1ccccc1)NCc1ccccc1,max response,HaCat,-2.36%
same,max response,KB-3-1,-0.475%
same,max response,NIH3T3,1.92%
COC(=O)C(C)C1CCC2(C)C(=O)C=CC(C)(O)C2C1O (configuration not stated),max response,HaCat,4.7%
same,outcome,KB-3-1,inactive
same,max response,NIH3T3,2.97%
CC(c1ncncc1F)C(O)(Cn1cncn1)c1ccc(F)cc1F (configuration not stated),max response,HaCat,-2.25%
same,max response,KB-3-1,0.345%
same,max response,NIH3T3,-5.84%
O=S(=O)(NC1CCC(c2cc(F)ccc2F)(S(=O)(=O)c2ccc(Cl)cc2)CC1)C(F)(F)F (configuration not stated),max response,HaCat,-23.1%
same,max response,KB-3-1,5.9%
same,max response,NIH3T3,-17.1%
COc1ccc(/C=C/C(=O)O[C@@H]2[C@@H](O)[C@H](C)O[C@@H](O[C@H]3[C@@H]4C=CO[C@@H](O[C@H]5O[C@@H](CO)[C@H](O)[C@@H](O)[C@@H]5O)[C@@H]4[C@@]4(CO)O[C@@H]34)[C@@H]2OC(C)=O)cc1,max response,HaCat,3.75%
same,max response,KB-3-1,9.04%
same,max response,NIH3T3,1.61%
CC(=O)N[C@@H](Cc1c[nH]c2ccccc12)C(=O)N[C@@H](CCC(=O)O)C(=O)N[C@@H](Cc1cnc[nH]1)C(=O)N[C@@H](CC(=O)O)C(=O)Nc1ccc2c(C(F)(F)F)cc(=O)oc2c1 (Ac-WEHD-{AFC}),max response,HaCat,-11.3%
same,outcome,KB-3-1,inactive
same,max response,NIH3T3,0.286%
O=C(CCc1nnc2n(Cc3ccc(Cl)cc3)c(=O)c3ccccc3n12)NCCC1=CCCCC1,max response,HaCat,3.41%
same,max response,KB-3-1,-11.9%
same,max response,NIH3T3,1.28%
Cc1[nH]c2ccccc2c1C1=C(NCCc2ccc(F)cc2)C(=O)N(C)C1=O,Potency,HaCat,8.2 µM (active)
same,max response,KB-3-1,-15.2%
same,Potency,NIH3T3,14.6 µM (active)
CC1=C(/C=C/C(C)=C\C=C\C(C)=C/C(=O)O)C(C)(C)CCC1,max response,HaCat,-22.2%
same,outcome,KB-3-1,inactive
same,max response,NIH3T3,0.69%
O=C(Nc1ccn[nH]1)c1c(F)cccc1F,max response,HaCat,-3.04%
same,outcome,KB-3-1,inactive
same,max response,NIH3T3,3.6%
CC[C@@H](O)C[C@@H]1C(C)=C[C@@H]2CCCC[C@@H]2[C@@]1(C)C(=O)O,max response,HaCat,-3.74%
same,outcome,KB-3-1,inactive
same,max response,NIH3T3,-7.4%
CC(=O)O[C@@H]1[C@H](O[C@@H]2O[C@@H](CO)[C@H](O)[C@H]2O)[C@@H](O[C@@H]2O[C@@H](C)[C@H](O[C@@H]3OC[C@@H](O)[C@H](O)[C@H]3O)[C@@H](O)[C@H]2O)[C@H](OC(=O)[C@]23CCC(C)(C)C[C@H]2C2=CCC4[C@@]5(C)CC[C@H](O[C@@H]6O[C@H](C(=O)O)[C@@H](O)[C@H](O)[C@H]6O[C@@H]6O[C@H](CO)[C@H](O)[C@H](O)[C@H]6O)[C@@](C)(C=O)C5CC[C@@]4(C)[C@]2(C)CC3)O[C@@H]1C (some centres not stated),outcome,HaCat,inactive
same,max response,KB-3-1,5.7%
same,max response,NIH3T3,4.82%
COc1cc(NC(=O)Nc2cccc(CNC(=O)O[C@H]3CCOC3)c2)ccc1-c1cnco1,max response,HaCat,-5.46%
same,Potency,KB-3-1,4.11 µM (active)
same,Potency,NIH3T3,3.66 µM (active)
C/C(=C/CO)CC[C@@H]1[C@@](C)(O)CCC2C(C)(C)CCC[C@]21C (some centres not stated),max response,HaCat,0.603%
same,max response,KB-3-1,5.46%
same,max response,NIH3T3,-10.9%
OCCc1ccc(O[C@@H]2O[C@H](CO)[C@@H](O)[C@H](O)[C@H]2O)cc1,max response,HaCat,-3.11%
same,max response,KB-3-1,-1.98%
same,max response,NIH3T3,2.39%
C=C1C[C@]23C[C@H]1CC[C@H]2[C@@]1(C)CCC[C@@]2(C)C(=O)O[C@@H]([C@@H]3O)[C@@H]12,max response,HaCat,-2.64%
same,outcome,KB-3-1,inactive
same,max response,NIH3T3,-6.16%
Cc1cn(C2C=CC(CO)O2)c(=O)[nH]c1=O (configuration not stated),max response,HaCat,-43.4%
same,max response,KB-3-1,6.19%
same,max response,NIH3T3,-7.77%
C#CCN(Cc1cc2c(=O)[nH]c(C)nc2cc1Br)c1ccc(C(=O)NCc2cccnc2)cc1,Potency,HaCat,0.0411 µM (active)
same,Potency,KB-3-1,0.0052 µM (active)
same,Potency,NIH3T3,0.0092 µM (active)
O=C(O)Cc1ccc2oc(-c3ccc(NC(=O)/C=C/c4ccc(Br)cc4)c(F)c3)nc2c1,max response,HaCat,2.81%
same,max response,KB-3-1,0.378%
same,max response,NIH3T3,1.97%
O=C(/C=C/c1cccc(S(=O)(=O)Nc2ccccc2)c1)NO,Potency,HaCat,5.02 µM (active)
same,Potency,KB-3-1,2.82 µM (active)
same,Potency,NIH3T3,7.96 µM (active)
CCCNc1ccc2ncc(-c3ccc4[nH]ncc4c3)n2n1,Potency,HaCat,0.411 µM (active)
same,Potency,KB-3-1,1.3 µM (active)
same,Potency,NIH3T3,3.26 µM (active)
COC(=O)C[C@H]1[C@]2(C)C3=C(C)[C@H](c4ccoc4)C[C@H]3O[C@@H]2[C@H](OC(C)=O)C2[C@](C)(C(=O)OC)C=CC(=O)[C@@]21C (some centres not stated),max response,HaCat,-0.0032%
same,max response,KB-3-1,1.1%
same,max response,NIH3T3,4.56%
CC1OC(OC2C(OC3C(O[C@H]4CC[C@@]5(C)C(CC[C@]6(C)C5C(=O)C=C5C7CC(C)(C)CC(O)[C@]7(C)CC[C@]56C)C4(C)C)OC(C(=O)O)C(O)C3O)OCC(O)C2O)C(O)C(O)C1O (some centres not stated),max response,HaCat,-1.72%
same,max response,KB-3-1,-2.68%
same,max response,NIH3T3,-3.29%
CC(=O)N[C@H]1[C@H](O[C@H]2CC[C@@]3(C)C(CC[C@]4(C)C3CC=C3[C@@H]5CC(C)(C)CC[C@]5(C(=O)OC5OCC(O)C(O)C5O)CC[C@]34C)C2(C)C)O[C@H](COC2OC(C)C(O)C(OC3OC(C)C(O)C(O)C3O)C2O)[C@@H](O)[C@@H]1O (some centres not stated),max response,HaCat,2.89%
same,outcome,KB-3-1,inactive
same,max response,NIH3T3,3.74%
COc1cc(O)cc(/C=C/c2ccc(O[C@@H]3O[C@H](CO)[C@@H](O)[C@H](O)[C@H]3O)cc2)c1,max response,HaCat,0.534%
same,outcome,KB-3-1,inactive
same,max response,NIH3T3,4.58%
CC(=O)N[C@H](Cc1ccc2ccccc2c1)C(=O)N[C@H](Cc1ccc(Cl)cc1)C(=O)N[C@H](Cc1cccnc1)C(=O)N[C@@H](CO)C(=O)N[C@@H](Cc1ccc(O)cc1)C(=O)N[C@H](CCCNC(N)=O)C(=O)N[C@@H](CC(C)C)C(=O)N[C@@H](CCCN=C(N)N)C(=O)N1CCC[C@H]1C(=O)N[C@H](C)C(N)=O (Ac-[d2Nal][dPhe(4-Cl)][d3Pal]SY[dCit]LRP[dA]-NH2),max response,HaCat,-5.33%
same,max response,KB-3-1,9.13%
same,max response,NIH3T3,4.07%
C/C=C/C=C/C(O)=C1\C(O)=C(C)C(=O)[C@@]2(C)OC(=O)[C@@](C)(NC(=O)/C=C/C(=O)O)[C@@H]12,max response,HaCat,-17.6%
same,max response,KB-3-1,-1.41%
same,max response,NIH3T3,-1.65%
CC(=O)N1CCN(Cc2ccc([C@H](C)Nc3nccc(N4C(=O)OC[C@@H]4C(C)C)n3)cc2)CC1,max response,HaCat,-0.103%
same,max response,KB-3-1,2.58%
same,max response,NIH3T3,-9.86%
CC1=C(CO)C(=O)O[C@@H]([C@@H](C)[C@H]2CC[C@H]3[C@@H]4C[C@H]5O[C@]56[C@@H](O)C=CC(=O)[C@]6(C)[C@H]4CC[C@]23C)C1,Potency,HaCat,3.17 µM (active)
same,Potency,KB-3-1,2.82 µM (active)
same,Potency,NIH3T3,5.63 µM (active)
C[C@@H]1CN(Cc2ncccn2)C[C@H]1c1nc2c(cnn2C2CCOCC2)c(=O)[nH]1,max response,HaCat,0.321%
same,max response,KB-3-1,-1.41%
same,max response,NIH3T3,-4.05%
CCCOC(c1cc2nccc(C(=O)O)c2[nH]1)c1ccccc1Cl (configuration not stated),max response,HaCat,-2.87%
same,outcome,KB-3-1,inactive
same,max response,NIH3T3,4.32%
C=C1CC[C@@H]2[C@](C)(CO[C@@H]3O[C@H](CO)[C@@H](O)[C@H](O)[C@H]3O)[C@H](O)CC[C@@]2(C)[C@@H]1C/C=C1/C(=O)OC[C@H]1O,max response,HaCat,3.39%
same,outcome,KB-3-1,inactive
same,max response,NIH3T3,2.12%
O=C1NC2CCc3nc4ccccc4c(=O)n3C2=Nc2ccccc21 (configuration not stated),max response,HaCat,3.54%
same,outcome,KB-3-1,inactive
same,max response,NIH3T3,4.44%
C/C=C(\C)C(=O)O[C@H]1[C@@H](O[C@]2(COC(=O)CC(C)C)O[C@H](COC(=O)C(C)CC)[C@@H](OC(C)=O)[C@@H]2O)O[C@H](COC(C)=O)[C@@H](O)[C@@H]1O (some centres not stated),max response,HaCat,1.55%
same,max response,KB-3-1,6.8%
same,max response,NIH3T3,-0.857%
CC12CCC(=O)C=C1C(O)CC1C2C(O)CC2(C)C1CC[C@]2(O)C(=O)CO (some centres not stated),max response,HaCat,0.87%
same,outcome,KB-3-1,inactive
same,max response,NIH3T3,0.282%
CN1c2ccccc2C(=O)N2CCC3c4ccccc4NC3C21 (configuration not stated),Potency,HaCat,2.02 µM (active)
same,Potency,KB-3-1,3.6 µM (active)
same,Potency,NIH3T3,7.18 µM (active)
